The record followed here is PubChem BioAssay (NCI).

Each structure is given as a SMILES string. Compounds without any hit were thinned out: in the full panel of roughly 83,000, 20% have a hit.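 48-hour exposure, single concentration, 96-well plates; percent growth endpoint where 0 means no net growth. Active: below 10.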 The source made the active and inactive calls.

In the assay the test system is NCI/ADR-RES ovarian. Kind of assay: NCI-60 one-dose screen, 48 h (100 = growth as untreated, 0 = no growth, -100 = all killed). Conditions: 10 µM unless noted.
Regarding `COc1cccc(-c2nn(-c3ccccc3)cc2-c2ccnc(NCCCN)c2)c1`, the growth is 25% (inactive).

As for `Cn1cnc2c1c(=O)n(CCC(=O)Nc1ccc(F)cc1)c(=O)n2C`, the growth was 109% (inactive).

Take `C=C(C)[C@@H]1CC[C@]2(C=O)CC[C@]3(C)[C@H](CC[C@@H]4[C@@]5(C)C/C(=C/c6cccnc6)C(=O)C(C)(C)[C@@H]5CC[C@]43C)[C@@H]12`: the growth is 78.5% (inactive).

Take `CN(C)c1cccc2[nH]c(-c3[nH]ncc3Nc3ccnc(N)n3)nc12`: the growth was -1.48% (active).

For `O=Cc1nc2ccccc2[nH]1`, the growth is 106% (inactive).

With `COc1cc2nc(Cl)nc(Nc3cccc(C(=O)/C=C/c4ccc(Br)cc4)c3)c2cc1OC`, the growth was 92.2% (inactive).

Take `CC[C@H](CC[C@@H](C)[C@H]1CC[C@H]2[C@@H]3/C(=C/c4cccnc4)C(=O)C4=CC(=O)CC[C@]4(C)[C@H]3CC[C@]12C)C(C)C`: the growth is 90.5% (inactive).

For `C=C(C)[C@@H]1CC[C@]2(c3nnc(-c4ccncc4)o3)CC[C@]3(C)[C@H](CC[C@@H]4[C@@]5(C)CCC(=O)NC(C)(C)[C@@H]5CC[C@]43C)[C@@H]12`, the growth was 97.5% (inactive).

For the compound `COc1cc(NC(C)CN(CC(C)C)C(C)C)c2ncccc2c1` (stereo unspecified), the growth was 93.3% (inactive).

`Nc1c2c(nc3ccc(Cl)cc13)CC(c1ccccc1)CC2=O` (stereo unspecified): the growth was 22.5% (inactive).

On to `COC(=O)[C@]12CC[C@@H](C)[C@H](C)[C@@H]1C1=CC[C@@H]3[C@@]4(C)C[C@@H](O)[C@H](O)[C@@](C)(CO)C4=CC[C@@]3(C)[C@]1(C)CC2`, for which the growth is -45.6% (active).
